In publication PMC7819943, “Rice protein-binding microarrays: a tool to detect cis-acting elements near promoter regions in rice”:
Whole data set: some 68,000 sequences, median “fluorescence intensity (a.u.)” near 9,100, cut for the highest 2% near 16,000. The entries come from a sample that favours the highest values as a whole.

Each sequence was assayed against OsWRKY34 (Oryza sativa, UniProt Q0JBA9 1-250) (assay: protein-binding microarray (RPBM); PBS, 2% BSA, 51.3 ng/ul salmon testes DNA, 50 uM zinc acetate, 200 nM TF, 25 C, 1 h; high values mean tight binding). Conditions: protein: recombinant; tags: N-terminal polyhistidine and DsRed monomer fusion (pET32a); label: CyDye5-dUTP incorporated in the synthesized complementary strand; 3' TTTTT single-stranded linker to array surface; dsDNA, one strand shown.
Outline: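 The binding signal for each feature is its fluorescence intensity in arbitrary units. An Axon 4000B scanner was used to read a custom Agilent array that had been made double-stranded with Cy5-dUTP primer extension, blocked with 2% BSA, incubated at 25 °C for 1 h with 200 nM protein in PBS, 2% BSA, salmon testes DNA and 50 µM zinc acetate, and washed. The protein was an N-terminal polyhistidine–DsRed transcription factor fusion from E. coli BL21-CodonPlus, purified on Ni–NTA.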

OsWRKY34, sequence (Q0JBA9 entry or part of it): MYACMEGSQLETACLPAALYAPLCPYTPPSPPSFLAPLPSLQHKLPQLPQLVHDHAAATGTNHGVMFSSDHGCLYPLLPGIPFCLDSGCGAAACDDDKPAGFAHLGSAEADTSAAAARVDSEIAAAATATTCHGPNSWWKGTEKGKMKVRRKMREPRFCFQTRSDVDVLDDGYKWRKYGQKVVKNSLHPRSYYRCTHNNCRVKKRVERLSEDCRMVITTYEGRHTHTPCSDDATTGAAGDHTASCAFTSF

| Sequence | binding signal |
| --- | --- |
| AGAATGTTATACGGCGCTCGATCTATTATTCCGCACTCTACGGAGTCACCTAGTGCAG | 8130 fluorescence intensity (a.u.) |
| TCCACATCATCCGACCAACTCTACCAGCCATTCCACCCGCCGGAGTCACCTAGTGCAG | 9160 fluorescence intensity (a.u.) |
| ACTCACGCTTTAACACCAGGAATCTTATCTCTATCTCATCCGGAGTCACCTAGTGCAG | 8460 fluorescence intensity (a.u.) |
| CACATATCGTTTAAATTTTCGACTTGACCGTTTTTCAATTCGGAGTCACCTAGTGCAG | 9550 fluorescence intensity (a.u.) |
| GCAACCAACATCCCGGCGGCGAGCTCGTACGTACCAAATCCGGAGTCACCTAGTGCAG | 10800 fluorescence intensity (a.u.) |
| ATATTTGATGCCGTTGACTTTTTAAAATATATTTGATCATCGGAGTCACCTAGTGCAG | 16400 fluorescence intensity (a.u.) |
| GTTAAATTCGAGGGGTTTCTTGTAATTTCGGGGTGGATAACGGAGTCACCTAGTGCAG | 16500 fluorescence intensity (a.u.) |
| GCCTTTTTCTTGCGTGTAGGTTGTTCTGTTGAGAGAAAGACGGAGTCACCTAGTGCAG | 17700 fluorescence intensity (a.u.) |
| ATCACGGGATTACACAGCAAAGTAGCAAAGCTAAATTTTACGGAGTCACCTAGTGCAG | 63700 fluorescence intensity (a.u.) |
| CCGTTTCGAAATGTTTACACCGTTGACTTTTTAGCACATGCGGAGTCACCTAGTGCAG | 30100 fluorescence intensity (a.u.) |
| CGCTCTCTTGTTGACCACCTCGCGTTGCACTGGGCCAGCCCGGAGTCACCTAGTGCAG | 9490 fluorescence intensity (a.u.) |
| CCTCCGTTTCAAAATATTTGACACCGTTGACTTTTTAGTACGGAGTCACCTAGTGCAG | 14100 fluorescence intensity (a.u.) |
| TTCTTGCTAGTTCTTGTAGTATCTGGTTCTTGCTAGTTCTCGGAGTCACCTAGTGCAG | 10800 fluorescence intensity (a.u.) |
| CTACGATACACCGCTTGTTTCTGTTTTTCTTATCTAGGAACGGAGTCACCTAGTGCAG | 9180 fluorescence intensity (a.u.) |
| TTTGACGCCGTTGACTTTTTTAAAAATGTTTGACCGTTCACGGAGTCACCTAGTGCAG | 25100 fluorescence intensity (a.u.) |
| TACCTGTTTGTTTTTAAGTTCAGATATTATATTACGTAACCGGAGTCACCTAGTGCAG | 8930 fluorescence intensity (a.u.) |
| ATCTTATGGTGTATTTTTTTTTTCTCCGGTGCAGGTTGGTCGGAGTCACCTAGTGCAG | 8260 fluorescence intensity (a.u.) |
| TGCGTACACTCCTTTGAAACCCCATTGCTATGTAGACAATCGGAGTCACCTAGTGCAG | 8020 fluorescence intensity (a.u.) |
| TGTGCCGTGACTCGATGTGCTCCTCCATCTCTTGCTGCAACGGAGTCACCTAGTGCAG | 8170 fluorescence intensity (a.u.) |
| GTCCTGCTGCTTCCGCCGCCGCCACCGTCCTGCTGCTTCCCGGAGTCACCTAGTGCAG | 9500 fluorescence intensity (a.u.) |
| TATTGTTTAGTTGGGAAAAAAATTTGGGGTTGGTTGTCACCGGAGTCACCTAGTGCAG | 10400 fluorescence intensity (a.u.) |
| GCCGAGGGCGCCGCCGGCGTCGTCCGAGCTGTGCCGCGCGCGGAGTCACCTAGTGCAG | 8640 fluorescence intensity (a.u.) |
| TGTGGTGTGCTTGAGGTGCTTTTGAGTTTTAAATAGATTACGGAGTCACCTAGTGCAG | 8520 fluorescence intensity (a.u.) |

| Sequence | binding signal |
| --- | --- |
| TTTGTTTTTTTTGCTTATTTAGTTTTTTTTTCAGCTTTTTCGGAGTCACCTAGTGCAG | 17300 fluorescence intensity (a.u.) |
| ACAGGGCTTGGAATAGGTTGGTGTACAGGGCGGTAGCTTACGGAGTCACCTAGTGCAG | 8670 fluorescence intensity (a.u.) |
| CCTTCGCTCGCCACGTGGCAGCCGCTAGTCCTTATCGCCGCGGAGTCACCTAGTGCAG | 10300 fluorescence intensity (a.u.) |
| CACCTTTTTTTAATTTTTTGGTTTCCAATTTTTATTTTTTCGGAGTCACCTAGTGCAG | 10900 fluorescence intensity (a.u.) |
| CCGGGGCCGGCAGCGGCGGGCGGGCGGGCTCGAGCGGTGGCGGAGTCACCTAGTGCAG | 9020 fluorescence intensity (a.u.) |
| GACACCGTTAACTTTTTAGCATATGTTTGACCGTTCGTCTCGGAGTCACCTAGTGCAG | 10600 fluorescence intensity (a.u.) |
| CCGTTGACTTTTTAACTAATGTTTAACCATTCATTTTATTCGGAGTCACCTAGTGCAG | 28900 fluorescence intensity (a.u.) |
| TGGTTATGTGCCACAAATCATATATGCAATTTTGACTATACGGAGTCACCTAGTGCAG | 9270 fluorescence intensity (a.u.) |
| CGTTGACTTTTTAGCACATGTTTGACCGTTCGTCTTATTCCGGAGTCACCTAGTGCAG | 29000 fluorescence intensity (a.u.) |
| CTCTCTCTCTCTCTCTCTCTCTCTCTCGATGCCGACGCTTCGGAGTCACCTAGTGCAG | 11000 fluorescence intensity (a.u.) |
| ACATTGGGTTGGAGTGGATTATTTTTTTCCTTTGTTTTCCCGGAGTCACCTAGTGCAG | 14200 fluorescence intensity (a.u.) |
| TATGAAGTTGATTTTGTGGATTTTTTCATCGTGATTTATTCGGAGTCACCTAGTGCAG | 8890 fluorescence intensity (a.u.) |
| TCAATTTTCTTGTTGACTCGGTGTTTTTGACTGTGGTCAACGGAGTCACCTAGTGCAG | 10900 fluorescence intensity (a.u.) |
| GTGCAGTTGTCTTCTTCTGTTCTTTGGTCATATAGTAGTTCGGAGTCACCTAGTGCAG | 14900 fluorescence intensity (a.u.) |
| CTTCTCAAGTTCCAACCTTTGCGCTTTCTTATTATCAAAGCGGAGTCACCTAGTGCAG | 8550 fluorescence intensity (a.u.) |
| AACTTCGCAAGAGGCATGCTCTCCAGCCTCAATTTTCATGCGGAGTCACCTAGTGCAG | 8410 fluorescence intensity (a.u.) |
| GCCTGCTGTTCCTTTTAGTTTCTCCAAGCTCCTGCCAACACGGAGTCACCTAGTGCAG | 8320 fluorescence intensity (a.u.) |
| CGGGCGATTCTAGGGTTATGGTTAGGGTTTTTTTTATTTTCGGAGTCACCTAGTGCAG | 14500 fluorescence intensity (a.u.) |
| TGTGTCATCTTGTCTATGGTAGTTCAGCAATCCTCTGCTTCGGAGTCACCTAGTGCAG | 8890 fluorescence intensity (a.u.) |
| GTATACCTGCGCGTATACGGATGTTTTCGGCGTACATTAACGGAGTCACCTAGTGCAG | 8390 fluorescence intensity (a.u.) |
| GGGGCGATTTTTTTTTTTTTTTAGAATTGCGAGATAGGGGCGGAGTCACCTAGTGCAG | 10700 fluorescence intensity (a.u.) |
| TTTTCTATACTGTATTTTGTGTCATTTTCAATCATTGATTCGGAGTCACCTAGTGCAG | 14400 fluorescence intensity (a.u.) |
